# Laboratory results: PubChem BioAssay AID588674 (Broad Institute, 2011)
# Where “and” joins values, the source holds several entries; their conditions need not be identical. Equal entries are not always repeated. Out of some 360,000 compounds screened, about 1,800 (0.5%) were called active.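 How the source made its calls: active means mean inhibition of at least 75% with every replicate also reaching 75%; inconclusive means mean inhibition at least 75% but some replicate below; inactive means mean inhibition below 75%.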 The sample as a whole holds a higher share of actives than the screen did.
# Test: Shn3 3'UTR reporter decrease in osteoblasts – cell-based, Clone20 osteoblasts, firefly luciferase, set 2, Schnurri-3 inhibitor project, primary screen (AID 588674);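 further: 0% = median of neutral control wells and 100% = pilot-screen positive control compound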
# Conditions: Clone20 osteoblast Shn3 3'UTR firefly luciferase, 24 h; at 12.5 µM; stronger effect = higher value
row,SMILES,inhibition
1,COc1ccc(-c2c(C#Cc3ccsc3)c3cc(-c4ccc(CN5CCOCC5)cc4)ccc3n2C)cc1,10.2% (inactive)
2,O=C(CSc1nnnn1-c1ccccc1)NCc1ccco1,4.12% (inactive)
3,CNS(=O)(=O)c1ccc2c(c1)[nH]c(=S)n2C,12.3% (inactive)
4,O=C(CSC1=NS(=O)(=O)c2cc(F)ccc2N1)Nc1ccccc1F,-17.3% (inactive)
5,C=CCn1c(=O)c2ccccc2n2c(SCC(=O)N3CCCc4ccccc43)nnc12,-3.54% (inactive)
6,CCOc1c(Nc2cccc(Cl)c2)c(=O)c1=O,-16.6% (inactive)
7,COCCCNC(=O)Cn1cc(C(=O)C2CC2)c2ccccc21,11.6% (inactive)
8,O=C(CNCc1ccc(Cl)cc1)Nc1cccc(C(=O)O)c1,-8.08% (inactive)
9,CCOC(=O)c1c(C)[nH]c(C)c1S(=O)(=O)NCCCc1ccco1,6.75% (inactive)
10,CC1(C)CC(N2CCN(C(c3ccccc3)c3ccccc3)CC2)=CC(=[N+]2CCCCC2)C1,88.3% (active)
11,COc1ccc(Cc2nnc(N/N=C/c3ccccc3O)[nH]c2=O)cc1OC,91.1% (active)
12,NC(=O)C1CCN(C(=O)c2cc(S(=O)(=O)N3CCN(c4ccccc4)CC3)ccc2Cl)CC1,-11.1% (inactive)
13,C=C(C)C(=O)O[C@H]1C/C(C)=C\C(=O)/C=C(\C)[C@H](O)[C@@H]2OC(=O)C(=C)[C@@H]21,87.7% (active)
14,COCCN(CCOC)c1nc(N)c2c(N)nc3c(c2c1C#N)CC(=O)N3Cc1ccc(Cl)cc1,-5.44% (inactive)
15,O=C(Oc1ccccc1)Oc1ccc2c(c1)oc(=O)c1ccccc12,-6.2% (inactive) and -3.28% (inactive)
16,COc1ccc(/C=C/C(=O)c2c(O)cc(OC)cc2OC)cc1,-43.5% (inactive)
17,CN(Cc1ccc(C(F)(F)F)cc1)C(=O)[C@H]1O[C@@H](n2cnc3c(N)ncnc32)[C@H](O)[C@@H]1O,6.4% (inactive)
18,COc1ccc(-c2ccc(Nc3ccc(S(=O)(=O)N4CCCC4)cc3)nn2)cc1OC,91.7% (active)
19,COc1ccc(CN2CCOC2=O)cc1OC,15.9% (inactive)
20,O=c1[nH]c2cccnc2n(CCNc2ncc(C(F)(F)F)cc2Cl)c1=O,2.77% (inactive)
21,CCCOC(=O)c1[nH]c2c(c1C)C(=O)CC(c1cccs1)C2 (centres undefined),24.4% (inactive)
22,COc1ccc(C(C)(O)c2nc(-c3ccc(C)c(C)c3)cs2)cc1 (centres undefined),8.01% (inactive)
23,CSc1nnc(NC(=O)c2nc(S(=O)(=O)Cc3ccc(C)cc3)ncc2Cl)s1,97% (active)
24,O=S(=O)(Nc1ccc(Oc2ncccn2)c(Cl)c1)c1ccc(F)cc1,-28.6% (inactive)
